# Experimental data from PubChem BioAssay AID1117319 (Southern Research Institute, 2015).
# Several values for one entry are separate records, joined by “and”; a condition that tells them apart may be missing. Identical values can stand only once. The whole screen tested about 260,000 compounds, of which about 1,500 (0.58%) were called active. Another 5% or so got no clear call; they are omitted.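 How the source made its calls: active means inhibition above a set limit at one or more doses, reproduced on every date tested; inconclusive means results disagree between test dates, or hit never tested in dose response; inactive means the rest.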 Only a sample is shown. Results with a measured potency or affinity are listed apart.
# Target: Virion infectivity factor (Human immunodeficiency virus type 1 group M subtype B (isolate BH10)) + Virion infectivity factor (Human immunodeficiency virus type 1 group M subtype B (isolate BRU/LAI)) + Virion infectivity factor (Human immunodeficiency virus type 1 group M subtype B (isolate PCV12)) + Virion infectivity factor (Human immunodeficiency virus type 1 group M subtype B (isolate HXB2)) + DNA dC->dU-editing enzyme APOBEC-3G (Homo sapiens) (UniProt P69720+P69721+P69722+P69723+Q9HC16)
# Assay: inhibitors of Vif binding to APOBEC3G peptide, primary screen, biochemical, TR-FRET, GST-Vif 1-94, biotin-A3G peptide, dose response retest (AID 1117319);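 further: Vif residues 1-94 fused to GST binding biotinylated APOBEC3G peptide 110-148; 0% = full assay without inhibitor and 100% = GST in place of GST-Vif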
# Settings: hits give high values
row,SMILES,inhibition
1,C(=C1/CCCC2=C1Nc1ncnn1C2c1ccccc1)/c1ccccc1 (stereo not drawn),0.53% (inactive)
2,Fc1ccccc1/C=C1\CCCC2=C1Nc1nnnn1C2c1ccccc1F (stereo not drawn),15.4% (inactive)
3,CC1CCC/C(=C\Nc2ccccc2C(=O)O)C1=O (stereo not drawn),5.74% (inactive)
4,Cc1cc(C(=O)O)ccc1N/C=C1\CCCC(C)C1=O (stereo not drawn),10.9% (inactive)
5,CC1CCC/C(=C\Nc2ccc(C(=O)O)cc2)C1=O (stereo not drawn),4.93% (inactive)
6,CCOC(=O)c1ccc(N/C=C2/CCCC(C)C2=O)cc1 (stereo not drawn),1.6% (inactive)
7,Cc1ccc(C(=O)NCCc2csc(-c3cccnc3)n2)cc1,3.26% (inactive)
8,O=C(CCC(=O)NNC(=O)c1ccc([N+](=O)[O-])cc1)NCc1ccccc1,6.94% (inactive)
9,O=C(NCCO)c1cc2ccccc2cc1O,2.23% (inactive) and 6.09% (inactive)
10,COC1=CC(=O)C(OC)=C(OC)C1=O,5.9% (inactive)
11,CCCCCCCCSC1=CC(=O)C(OC)=C(OC)C1=O,31.4% (inactive)
12,CSCCC(NC(=O)c1ccco1)C(=O)NCCc1ccc(Cl)cc1 (stereo not drawn),-15.8% (inactive)
13,CC(=O)c1ccccc1NS(=O)(=O)c1ccccc1Cl,-6.08% (inactive)
14,CCN(CC)C(=O)Oc1ccc2c(c1)O/C(=C\c1ccco1)C2=O,12.6% (inactive)
15,COC(=O)COc1ccc2c(c1)O/C(=C\c1ccco1)C2=O,24% (inactive)
16,CC(C)Nc1nc2cccnc2s1,-0.88% (inactive)
17,O=C(Nc1ccc(NC(=O)c2cccs2)cc1)c1ccc2c(c1)OCCO2,3.57% (inactive)
18,COc1ccc(N2CCN(C(=O)CCc3c[nH]c4ccccc34)CC2)cc1,3.01% (inactive)
19,O=C(CCc1c[nH]c2ccccc12)N1CCN(c2ccc(F)cc2)CC1,-3.01% (inactive)
20,O=C(/C=C/c1ccccc1Cl)N(Cc1ccc(Cl)cc1)C1CCS(=O)(=O)C1 (stereo not drawn),23.6% (inactive)
21,CCC(C)c1ccccc1NC(=O)c1cccnc1 (stereo not drawn),-3.72% (inactive)

row,SMILES,inhibition
1,Cc1cc(Cl)c(S(=O)(=O)NC2CCCC2)cc1OCC(=O)NC1CCCCC1,-2.05% (inactive)
2,Cc1cc(Cl)c(S(=O)(=O)N2CCCC2)cc1OCC(=O)NC1CCCCC1,-1.25% (inactive)
3,CC(=O)c1cccc(N(CC(=O)Nc2ccc(F)cc2F)S(C)(=O)=O)c1,7.3% (inactive)
4,O=C(NNc1cccc(Cl)n1)Nc1cccc(C(F)(F)F)c1,2.4% (inactive)
5,Cc1cc(C)cc(NC(=O)CSc2nnc(-c3ccccc3C)o2)c1,27.4% (inactive)
6,COc1cc(NC(=O)c2cccc(Cl)c2)ccc1NC(=O)c1cccs1,2.27% (inactive)
7,Cc1ccsc1C(=O)C1CCCN(Cc2cn(C)nc2-c2ccccc2)C1 (stereo not drawn),-6.7% (inactive)
8,Cc1cc(C)c(C#N)c(Oc2ccc(O)cc2)n1,0.3% (inactive)
9,Cc1cc(C)c(C#N)c(Oc2ccc(F)cc2)n1,18.6% (inactive)
10,O=C1c2ccc([N+](=O)[O-])cc2C(=O)N1CNc1ccccn1,3.96% (inactive)
11,N#CCCN(Cc1ccccc1)C(=O)c1nccnc1C(=O)O,-11% (inactive)
12,O=C(N/N=C/c1cn(Cc2ccccc2)c2ccccc12)c1cccnc1,-5.6% (inactive)
13,O=C(N/N=C/c1cn(Cc2ccccc2)c2ccccc12)c1ccncc1,8.92% (inactive)
14,Cc1ccc(S(=O)(=O)Cc2c(C)noc2C)cc1,3.86% (inactive)
15,O=C(/C=C/c1ccc(O)cc1)c1ccc(O)cc1O,9.02% (inactive)
16,O=CN/C=C/c1cccc(O)c1,-10.2% (inactive)
17,Cc1cc(C)c(S(=O)(=O)N2CCCCC2)cc1N(C)S(=O)(=O)c1ccc(Cl)cc1,17.4% (inactive) and -11.3% (inactive)
18,Cc1cc(C)c(S(=O)(=O)N2CCCCC2)c(C)c1N(C)S(=O)(=O)c1ccccc1,-2.38% (inactive)
19,Cc1ccc(C2C(C#N)=C(N)N(c3cccnc3)C3=C2C(=O)CCC3)c(C)c1 (stereo not drawn),-5.44% (inactive)
20,CN(C)N1C(N)=C(C#N)C(c2cccnc2)C2=C1CC(C)(C)CC2=O (stereo not drawn),-8.23% (inactive)
21,CN(C)N1C(N)=C(C#N)C(c2ccccc2)C2=C1CCCC2=O (stereo not drawn),9.57% (inactive)

row,SMILES,inhibition
1,COc1cc(C2C(C#N)=C(N)N(N(C)C)C3=C2C(=O)CCC3)ccc1O (stereo not drawn),3.96% (inactive)
2,CC(C)(C)NC(=O)CSc1nc(O)cc(=O)[nH]1,6.41% (inactive)
3,CCC1=NN(C(=O)Cc2ccc([N+](=O)[O-])cc2)C(O)(C(F)(F)F)C1 (stereo not drawn),17.1% (inactive)
4,CC1CN(c2ccccc2)CCN1Cc1nc(Cc2ccccc2)no1 (stereo not drawn),-4.62% (inactive)
5,Cc1ccc(-c2csnn2)cc1,-3.52% (inactive)
6,O=C(Nc1ccc(Cl)cc1)c1cncs1,-5.16% (inactive)
7,COC(=O)CSC(=S)N1CCCC(C)C1 (stereo not drawn),-1.45% (inactive)
8,COc1ccc(Nc2nc(OC)nc(OC)n2)cc1,2.78% (inactive)
9,COc1ccc(Nc2c(C)cccc2C)cc1,-5.1% (inactive)
10,Cc1ccccc1-n1c(-c2ccc(Cl)cc2)cnc1SCC(=O)NC1CCS(=O)(=O)C1 (stereo not drawn),-0.29% (inactive)
11,Cc1ccc(-c2cn3c(n2)SCC3)cc1,-0.83% (inactive)
12,Oc1ccc(-c2cn3c(n2)SCC3)cc1,1.62% (inactive)
13,CC(=O)c1cccc(CN2CCN(Cc3ccc(C)cc3)C(CCO)C2)c1 (stereo not drawn),-2.61% (inactive)
14,COC(=O)C(C)(C)ONC(=O)Nc1ccccc1Br,23.3% (inactive)
15,CC1CCN(c2nc(-c3ccco3)c3c(c2C#N)CC(C)(C)OC3)CC1,27.3% (inactive)
16,CC1(C)Cc2c(C#N)c(N3CCN(C(=O)c4ccccc4Cl)CC3)nc(-c3ccco3)c2CS1,15% (inactive)
17,COC(=O)C1=C(C)Nc2nnnn2C1c1cc(OC)ccc1OC (stereo not drawn),-7.75% (inactive)
18,CCCCN(CC)CCNC(=O)c1nn(-c2ccc(OC)cc2)c(=O)c2c1c1ccccc1n2C,6.38% (inactive)
19,CCCOc1ccccc1C1NC(=O)NC(C)=C1C(=O)OCc1ccccc1 (stereo not drawn),-9.5% (inactive)
20,CCCCOc1ccccc1C1NC(=O)NC(C)=C1C(=O)OCCOCC (stereo not drawn),2% (inactive)
21,CCc1nnc(NS(=O)(=O)c2ccc(NC(=S)Nc3ccc(F)cc3)cc2)s1,-0.27% (inactive)
